About 79,000 compounds went through this panel and 15% of them were active in at least one assay; those are over-represented in the sample as a whole. Values without a mark were called inactive. No stated cut-off is given here; in the data, active means growth inhibition above about 70%; inactive means the rest.
assay: NCI Yeast Anticancer Drug Screen. Data for the mlh1 rad18 strain (AID 175); details: S. cerevisiae mlh1 rad18 strain growth inhibition; at 50.0 µM; hits give high values
Procedure, shortened: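 Read-out is yeast growth inhibition, calculated against vehicle-only controls. The compound was applied to a strain engineered with DNA damage repair alterations.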

| Structure (SMILES) | growth inhibition [%] |
| --- | --- |
| Cc1cc(N)ccc1-c1ccc(N)cc1C | 37.8 |
| C=CCOC(=O)C(=O)OCC=C | 14.8 |
| S=c1nn[nH]c2ccccc12 | 8.25 |

From PubChem BioAssay (NCI)
